For 60 sequences, binding signal and Kd results are on record in publication PMC5913336, “True equilibrium measurement of transcription factor-DNA binding affinities using automated polarization microscopy”.

What all share (assay): FP; 33 mM phosphate pH 7.0, 90 mM NaCl, 0.01% Tween 20, 0.1 mM DTT, 0.5% agarose; room temperature
In one assay the target is T1, Optix (Drosophila melanogaster, UniProt Q95RW8 139-229).
T1 sequence: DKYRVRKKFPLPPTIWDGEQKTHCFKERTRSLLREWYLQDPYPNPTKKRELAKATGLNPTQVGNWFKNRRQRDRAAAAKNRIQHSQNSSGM
The following applies: tags: N-GST (pGEX-6P-1, kept); dsDNA, one strand shown.

The next assay addresses D (Drosophila melanogaster, UniProt Q24533 127-229). The following applies: tags: N-GST (pGEX-6P-1, kept); dsDNA, one strand shown.
The next assay has as its target Ttk-PF (Drosophila melanogaster, UniProt P17789 499-564). The following applies: dsDNA, one strand shown.
The target of another assay is Cic (Drosophila melanogaster, UniProt Q9U1H0 483-565). The following applies: tags: N-GST (pGEX-6P-1, kept); dsDNA, one strand shown.

Sequence of D (Q24533 127-229): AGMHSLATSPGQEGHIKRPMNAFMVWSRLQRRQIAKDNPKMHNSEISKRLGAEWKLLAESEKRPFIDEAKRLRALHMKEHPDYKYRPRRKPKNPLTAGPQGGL

For the sequence AGAGTCATAGCT, the binding signal in the assay with Optix is 51.6 Kd / Kd of best base at the position.

Consider GACCTTTGTTCTTG, for which the binding signal with D is 2.8 Kd / Kd of best base at the position.

In the case of AGAGTGATGGCT, in the assay with Optix, the binding signal was 127 Kd / Kd of best base at the position.

Turning to GACCATTGTTGTTG, in the assay with D, the binding signal was 3.32 Kd / Kd of best base at the position.

With GACCATTGTTCCTG, in the assay with D, the binding signal was 3.75 Kd / Kd of best base at the position.

On to TGAGTGATAGCT, for which, in the assay with Optix, the binding signal was 4.48 Kd / Kd of best base at the position.

As to AGATTGATAGCT, the binding signal with Optix was 6.38 Kd / Kd of best base at the position.

As for AGAGTAATAGCT, the binding signal with Optix was 23.7 Kd / Kd of best base at the position.

As for AAAGTGATAGCT, the binding signal with Optix was 1.14 Kd / Kd of best base at the position.

Consider AGAGGGATAGCT, for which, in the assay with Optix, the binding signal is 8.18 Kd / Kd of best base at the position.

Regarding AGAGTGGTAGCT, in the assay with Optix, the binding signal was 39.7 Kd / Kd of best base at the position.

In the case of AGAATGATAGCT, the binding signal in the assay with Optix is 6.11 Kd / Kd of best base at the position.

With AGAGTGATAGCC, the binding signal with Optix was 4.04 Kd / Kd of best base at the position.

Regarding AGAGTGATAGCA, in the assay with Optix, the binding signal was 5.73 Kd / Kd of best base at the position.

As for AGAGTGATAGCT, the Kd – broadly, a measure of binding affinity in units of concentration – with Optix is around 5 nM.

Regarding AGAGTGTTAGCT, the binding signal in the assay with Optix was 34.8 Kd / Kd of best base at the position.

Consider GACCAATGTTCTTG, for which the binding signal in the assay with D was 44.4 Kd / Kd of best base at the position.

Take AGCGTGATAGCT: the binding signal with Optix is 4.94 Kd / Kd of best base at the position.

For the sequence ACAGTGATAGCT, the binding signal with Optix is 3.68 Kd / Kd of best base at the position.

With AGAGTGATACCT, the binding signal with Optix was 2.57 Kd / Kd of best base at the position.

Turning to AGAGTGATAGTT, the binding signal with Optix was 5.68 Kd / Kd of best base at the position.

Turning to AGAGTGATTGCT, in the assay with Optix, the binding signal is 49 Kd / Kd of best base at the position.

Take GAGCATTGTTCTTG: in the assay with D, the binding signal is 2.52 Kd / Kd of best base at the position.

Regarding AGAGTGACAGCT, in the assay with Optix, the binding signal was 185 Kd / Kd of best base at the position.

On to AGAGTGATAGAT, for which, in the assay with Optix, the binding signal is 16.1 Kd / Kd of best base at the position.

With GCGCCAGGATAAC, in the assay with Ttk-PF, the binding signal is 2.76 Kd / Kd of best base at the position.

As for CGTTGAATGGGCT, the binding signal with Cic is 1.86 Kd / Kd of best base at the position.

As to CGTTGAATGAGGT, the binding signal with Cic was 2.2 Kd / Kd of best base at the position.

Consider CGTTGAATGGAGT, for which the binding signal with Cic is 1.79 Kd / Kd of best base at the position.

On to CGTTGGATGGGGT, for which, in the assay with Cic, the binding signal is 20.4 Kd / Kd of best base at the position.

In the case of CGATGAATGGGGT, in the assay with Cic, the binding signal is 2.02 Kd / Kd of best base at the position.

As for CGTTGAATGCGGT, the binding signal with Cic is 7.69 Kd / Kd of best base at the position.

Turning to CGTTGAATGGGGT, the Kd with Cic is around 34.1 nM.

For CGTTGAATGGCGT, in the assay with Cic, the binding signal is 2 Kd / Kd of best base at the position.

Turning to CGTTGAACGGGGT, in the assay with Cic, the binding signal is 10.1 Kd / Kd of best base at the position.

As to CGTTGAAGGGGGT, the binding signal with Cic was 11.1 Kd / Kd of best base at the position.

For the sequence CGTTGAATTGGGT, in the assay with Cic, the binding signal is 6.71 Kd / Kd of best base at the position.

As for CGTCGAATGGGGT, in the assay with Cic, the binding signal was 12.4 Kd / Kd of best base at the position.

Turning to CGTTGAGTGGGGT, the binding signal in the assay with Cic was 7.68 Kd / Kd of best base at the position.

Take CGTTGAATGGGTT: in the assay with Cic, the binding signal was 1.85 Kd / Kd of best base at the position.

As to CGTTCAATGGGGT, in the assay with Cic, the binding signal is 1.93 Kd / Kd of best base at the position.

On to CCTTGAATGGGGT, for which the binding signal with Cic is 1.89 Kd / Kd of best base at the position.

Take CTTTGAATGGGGT: the binding signal in the assay with Cic is 1.85 Kd / Kd of best base at the position.

On to CGTTGAATGGGGA, for which the binding signal with Cic is 2.36 Kd / Kd of best base at the position.

Regarding AGTTGAATGGGGT, the binding signal with Cic was 1.69 Kd / Kd of best base at the position.

CGTTAAATGGGGT: the binding signal with Cic is 3.06 Kd / Kd of best base at the position.

Take CGTTGAATGGGGC: the binding signal in the assay with Cic was 2.65 Kd / Kd of best base at the position.

Regarding CGTTGAATCGGGT, the binding signal with Cic is 7.88 Kd / Kd of best base at the position.

Take CGTAGAATGGGGT: the binding signal with Cic was 5.55 Kd / Kd of best base at the position.

For the sequence CGGTGAATGGGGT, the binding signal with Cic was 2.27 Kd / Kd of best base at the position.

CATTGAATGGGGT: the binding signal with Cic was 1.53 Kd / Kd of best base at the position.

Take CGTTGAATGGGAT: the binding signal with Cic is 1.93 Kd / Kd of best base at the position.

As to CGTTGAATGGGGG, the binding signal with Cic was 2.15 Kd / Kd of best base at the position.

Turning to CGTTGTATGGGGT, the binding signal in the assay with Cic was 5.33 Kd / Kd of best base at the position.

Regarding CGTGGAATGGGGT, in the assay with Cic, the binding signal is 17.5 Kd / Kd of best base at the position.

Regarding CGTTGATTGGGGT, the binding signal with Cic was 8.11 Kd / Kd of best base at the position.

As for CGTTGAATAGGGT, the binding signal with Cic is 6.64 Kd / Kd of best base at the position.

For CGTTGACTGGGGT, in the assay with Cic, the binding signal was 3.64 Kd / Kd of best base at the position.

Regarding CGTTGAATGTGGT, the binding signal in the assay with Cic is 4.08 Kd / Kd of best base at the position.

On to CGTTGAAAGGGGT, for which the binding signal with Cic was 8.64 Kd / Kd of best base at the position.
